Assay outcomes deposited in PubChem BioAssay by several laboratories.
Only some compounds are listed: those with a hit (about 3.2% of all), similar ones and a draw of the others.
TROY NFkB inh: inhibitors of TROY-driven NF-kB signaling, primary screen, Q293 LMP1-TROYcd cells, NF-kB luciferase, uHTS | Q293 LMP1-TROYcd NF-kB luciferase reporter, 4 h | inhibition, % at 10 µM | 360,000 tested, 0.98% active;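 active = compounds whose plate-normalised and pattern-corrected inhibition of the luciferase reporter signal at the single screening dose is 50% or more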
LGR2 inh: inhibitors of bursicon-induced LGR2 CRE-luciferase signal, primary screen, cell-based, HEK293, CRE-luciferase reporter, bursicon stimulation; 380,000 tested, 0.35% active; bursicon-stimulated, 4 h; AID 720647, 2013; inhibition, % at 9.99 µM; Drosophila bursicon receptor LGR2 (rickets);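 active = drop in luminescence signal, shown as inhibition above about 50% in the replicate tests, limit read from the data, passing the limit was not always enough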;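 also: agonist challenge used bursicon conditioned medium at about half maximal strength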
PAX8 reporter: inhibitors of PAX8-driven TPO luciferase reporter, primary screen, RMG-I cells, single concentration; inhibition, % at 12.6 µM; 360,000 tested, 1.2% active; AID 652154, 2013; SteadyGlo, 24 h;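 active = mean replicate inhibition at least 60% with every replicate also reaching 60%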;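 also: luciferase light reporting Pax8 driven TPO promoter activity; plate controls were median of neutral control wells for no effect and mitoxantrone controls for full effect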
TWEAK-Fn14 inh: inhibitors of TWEAK-Fn14 signaling, primary screen, luciferase reporter cells, uHTS; TWEAK-stimulated Fn14 reporter cells, luciferase luminescence, 8 h; inhibition, % at 10 µM; 360,000 tested, 2% active; AID 1159606, 2016; in the data active = inhibition above about 50%
EWS-Fli inh: EWS/Fli-driven NR0B1 reporter inhibitors, primary screen, A673 cells, NR0B1 luciferase, luminescence, MLPCN library; viability-normalised; inhibition, % at 12.6 µM; 350,000 tested, 0.67% active;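 active = mean inhibition of at least 50% after viability correction, with every replicate also passing that limit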;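 also: firefly luciferase signal divided by Alamar Blue viability fluorescence both relative to DMSO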
LMP1 NFkB inh: EBV LMP1-driven NF-kappaB luciferase reporter inhibitors, primary screen, cell-based, luminescence, single point | LMP1-induced NF-kappaB luciferase reporter cells | inhibition, % at 12.5 µM | 350,000 tested, 0.69% active; in the data active = inhibition above about 41%;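 also: 0% = neutral control wells and 100% = reference inhibitor control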
* hit, by the source's call; / = no result given.

SMILES	TROY NFkB inh	LGR2 inh	PAX8 reporter	TWEAK-Fn14 inh	EWS-Fli inh	LMP1 NFkB inh
O=C(CCl)N=c1sccn1Cc1cccc2ccccc12	-13	2	111*	48	34	5
O=C(N/N=C/c1ccsc1)c1cc(-c2cccs2)nc2ccccc12	18	10	133*	-5	14	-11
O=C(NC1CCN(S(=O)(=O)c2ccccc2C(F)(F)F)CC1)c1ccco1	0	-20	20	56*	5	-5
CC(C)NC(=O)Nc1ccc2c(c1)C(=O)N([C@@H](C)CO)C[C@@H](C)[C@@H](CN(C)Cc1ccc(C(=O)O)cc1)O2	/	1	-36	/	2	/
COc1ccc2nc(NC(=O)c3ccccc3F)sc2c1	-24	63*	-18	47	5	-19
O=C(Nc1nc(-c2ccccn2)cs1)c1cccc(S(=O)(=O)N2CCOCC2)c1	14	22	81*	-10	14	21
CC(=O)N1N=C(c2ccc(NS(=O)(=O)c3ccccc3)cc2)CC1c1ccco1 (stereo not drawn)	-29	17	27	23	54*	18
CN(C)CC(=O)N1CCCCN2[C@H](C1)[C@H](c1ccc(/C=C/c3ccccc3)cc1)[C@@H]2CO	/	-19	60	/	-13	/
Cc1ccc(/C=C/C(=O)Nn2cnnc2)cc1	-12	/	/	57*	/	-31
C[C@H](CO)N1C[C@H](C)[C@@H](CN(C)S(C)(=O)=O)Oc2ccc(NC(=O)Cc3ccccc3)cc2CC1=O	/	-16	2	/	2	/
COc1ccc(S(=O)(=O)N(C)C[C@H]2OCCCC[C@H](C)Oc3ccc(NS(=O)(=O)c4ccc(Cl)cc4)cc3C(=O)N([C@@H](C)CO)C[C@@H]2C)cc1	/	4	23	/	-5	/
Fc1ccc(CN2[C@@H]3CNC[C@H]2C3c2ccc(-c3ccncc3)cc2)cc1 (stereo partly drawn)	/	-3	-8	/	1	/
CCOc1ccc(C(=O)Nc2ccc(Cc3ccncc3)cc2)cc1Br	36	-5	95*	10	-1	5
COc1cc(/C=C2\SC(=S)N(CCC(=O)NC3CCCC3)C2=O)cc(OC)c1OC	15	10	-16	-5	-4	9
CCOc1cccc(C(=O)NC2=NCCS2)c1	-35	-44	-77	17	-3	14
Cc1cc(Nc2ccc3c(c2)OCCO3)c2ccccc2n1	28	6	88*	24	-8	3
O=C(N/N=C/c1ccccc1Cl)c1ccncc1	-23	-8	-12	5	-11	2
CCCC#Cc1cnc2c(c1)C(=O)N([C@H](C)CO)C[C@@H](C)[C@H](CN(C)Cc1ccncc1)O2	/	-8	-11	/	-7	/
CCn1c(CNc2nc3ccccc3n2C(C)C)nc2ccccc21	7	/	/	99*	/	7
COc1ccc(C(=O)Nc2nc3cc(OC)c(OC)cc3c(=O)[nH]2)cc1	1	/	-8	-22	/	-13
C[C@H](CO)N1C[C@H](C)[C@H](CN(C)C(=O)Nc2ccc(F)cc2)OCCCC[C@H](C)Oc2ccc(NS(=O)(=O)c3ccc(Cl)cc3)cc2C1=O	/	12	61*	/	6	/
COc1cccc(NC(=O)N[C@@H]2C=C[C@@H](CC(=O)NCc3ccncn3)O[C@H]2CO)c1	/	-1	5	/	-9	/
O=C(CN1CCC(n2nnc3cc(C(F)(F)F)ccc32)CC1)Nc1ccc2c(c1)CCC2	9	/	/	2	/	-2
COCC(=O)Nc1ccc2c(c1)C(=O)N(C)[C@H]1CC[C@@H](CC(=O)OC)O[C@@H]1CO2	/	-9	9	/	5	/
O=C(NC1CCCCC1)N1[C@@H]2CNC[C@H]1C2c1ccc(-c2cccnc2)cc1 (stereo partly drawn)	/	10	/	/	0	/
CCOc1cccc(-c2c(C(=O)N/N=C(\C)c3ccccn3)nnn2-c2nonc2N)c1	10	35	69*	-13	/	65*
